Compounds with a hit are over-represented: about 11% of the library has one in this group of screens.
Vaccinia Venus – vaccinia inhibition (Venus reporter). Vaccinia virus Venus reporter expression, fluorescence. Potency, µM (series often up to 36.5 µM), hits mostly inhibitors. actives 0.46% (n = 330,000); calls by dose curve; tested in A549 cells; note: nearly all actives have a fitted effect of over 30% in size
Pf growth 96h – inhibits malaria parasite growth, 96 h. actives 6.9% (n = 320,000). P. falciparum luciferase reporter growth, 96 h. Potency, µM (highest dose often 28.7 µM), actives largely listed as inhibitors. AID 504834
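Compounds incubated with erythrocytes infected by luciferase-expressing P. falciparum (2% hematocrit, 0.05% parasitemia final) for 96 hours, 37 C in 5% CO2. Growth inhibition scored as decreased luciferase luminescence.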
HCV inhibitor – blocks hepatitis C virus; AID 651820; Potency, µM (highest dose often 41.8 µM), hits mostly inhibitors; Huh7.5.1 HCVcc-Cre infection, luciferase reporter, 44 h; actives 3.4% (n = 340,000)
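Seed cells (1,000/well) for 4 h; treat with compound and infect with HCVcc-Cre, moi about 0.5. Incubate 44 h, then detect luciferase activity.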
Pf growth 48h – P. falciparum growth inhibition at 48 hours (one generation); P. falciparum luciferase growth in erythrocytes, 48 h; Potency, µM (titrated, usually from 28.7 µM), most hits filed as inhibitors; actives 5.9% (n = 310,000)
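Compounds are pin-transferred into medium, infected erythrocytes (2% hematocrit, 0.1% parasitemia final) are added, and plates sit one parasite generation at 37 C in 5% CO2. Detection reagent is then added and luminescence measured.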
Vaccinia mCherry – vaccinia inhibition (mCherry reporter). Potency, µM (highest dose often 36.5 µM), most hits filed as inhibitors. Vaccinia virus mCherry reporter infection, fluorescence. actives 0.63% (n = 310,000); calls by dose curve; tested in A549 cells; note: nearly all actives have a fitted effect of over 35% in size
NS1 inh – influenza NS1 inhibition | Potency, µM (doses to about 46.1 µM) | actives 0.4% (n = 270,000); calls by dose curve; note: actives are rising curves; nearly all actives have a fitted effect of over 50% in size
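Compounds were scored for reversing the slow growth caused by influenza A NS1 in S. cerevisiae, measured by optical density at 600 nm. Assay medium contained 2% galactose at pH 6.0; NS1-free yeast of the same strain were the positive control.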
Large screens that a line does not name were inactive. Unless noted, calls come from the whole dose curve; as a rule, active = well fitted inhibition curve with a large enough effect; inconclusive = small, poorly fitted or top-dose-only effect, or another doubt; inactive = no such curve, though single readings can be large or run the other way.

CCOc1ccc(CN2CCNC(=O)C2CC(=O)NC2CCCCCC2)cc1 (stereo not drawn)	none
Cc1ccccc1-c1nc2ccccc2c(=O)n1C1CCS(=O)(=O)C1 (stereo not drawn)	none (no result: Pf growth 96h)
NNC(=O)c1nc[nH]c1C(=O)Nc1ccccc1	Pf growth 96h 10µM, NS1 inh inconclusive (no result: Vaccinia Venus, Vaccinia mCherry)
COc1ccc(-c2cccc(C(=O)Nc3cccc(C(=O)O)c3)c2)cc1	none
COc1ccc2c(CC(=O)Nc3ccc(OC)c(NS(=O)(=O)c4ccc(F)cc4)c3)coc2c1	Pf growth 96h 14.7µM, HCV inhibitor inconclusive, Pf growth 48h inconclusive
COc1ccc2nc(NC(=O)C3CCCN(S(=O)(=O)c4cccc5nonc45)C3)sc2c1 (stereo not drawn)	Vaccinia Venus inconclusive, HCV inhibitor inconclusive, Pf growth 48h 13.1µM, Vaccinia mCherry inconclusive
COc1ccc(-c2csc(Nc3ccccc3)[n+]2Cc2ccccc2)cc1	Pf growth 96h 13µM, HCV inhibitor inconclusive (no result: Vaccinia Venus, Vaccinia mCherry, NS1 inh)
COc1ccc(OC)c(NC(=O)N2C[C@H]3C[C@@H](C2)c2cccc(=O)n2C3)c1	none
OC(CN1CCCCC1)Cn1c2ccccc2c2cc(Br)ccc21 (stereo not drawn)	Vaccinia Venus inconclusive, Pf growth 96h 9.3µM, HCV inhibitor inconclusive, Pf growth 48h 12µM
CN1CCN(C(c2ccccn2)c2cc(Cl)c3cccnc3c2O)CC1 (stereo not drawn)	Pf growth 96h inconclusive, HCV inhibitor inconclusive, Pf growth 48h 4.7µM
Cc1cccc(OCCCC(=O)N2CCCc3ccccc32)c1C	Pf growth 96h inconclusive, HCV inhibitor 10µM (no result: Vaccinia Venus, Pf growth 48h, Vaccinia mCherry)
C[C@]12CC[C@H]3[C@@H](CC[C@]4(O)C[C@@H](O)CC[C@]34C=O)[C@@]1(O)CC[C@@H]2C1=CC(=O)OC1	Vaccinia Venus 1µM, HCV inhibitor 0.56µM, Vaccinia mCherry 1µM (no result: NS1 inh)
CCCc1nnc(NC(=O)CN2CCOCC2)s1	Pf growth 96h inconclusive (no result: Vaccinia Venus, Vaccinia mCherry)
CCCc1cc(C(=O)Nc2ccccc2C(=O)OC)no1	Pf growth 96h 12µM, HCV inhibitor 10µM
CC(=O)N1CCOc2ccc(S(=O)(=O)NCC3CCC(C(=O)NCCC(C)C)CC3)cc21 (stereo not drawn)	Pf growth 96h inconclusive, Pf growth 48h inconclusive
COc1ccc(C2=NNC(c3cccnc3)=Nc3ccccc32)cc1	Pf growth 96h 6.6µM
COc1cc2c(cc1OC)C(C(=O)Nc1ccccn1)C(c1cccnc1)N(C)C2=O (stereo not drawn)	Pf growth 96h 1.65µM (no result: Vaccinia Venus, Vaccinia mCherry)
COc1ccc(CN2C[C@@H](CO)O[C@@H](n3cnc4c(NCc5cc(OC)c(OC)c(OC)c5)ncnc43)C2)cc1	none (no result: Pf growth 96h, HCV inhibitor, Pf growth 48h, NS1 inh)
Cc1nc(NC(=O)c2ccc([N+](=O)[O-])cc2Cl)sc1C(=O)N(C)C	none
O=C(Cc1cccs1)N1CCC(c2nc3c(nnn3Cc3ccccc3)c(=O)[nH]2)CC1	Pf growth 96h inconclusive, Pf growth 48h inconclusive (no result: Vaccinia Venus, Vaccinia mCherry)
NS(=O)(=O)c1ccc(NC(=O)CCCCCN2C(=O)c3ccccc3C2=O)cc1	none (no result: NS1 inh)
COc1ccc2c(CC(=O)Nc3cccc(S(=O)(=O)N4CCOCC4)c3)coc2c1	Pf growth 96h 2.33µM, HCV inhibitor inconclusive, Pf growth 48h inconclusive
Cc1ccccc1-n1nc(C)c2cc(C(=O)N3CCN(S(=O)(=O)c4ccc(F)cc4)CC3)sc21	HCV inhibitor inconclusive, Pf growth 48h 4.65µM (no result: Vaccinia Venus, Pf growth 96h, Vaccinia mCherry)
CCCC(C(=O)NC(C)(C)CC)N(Cc1ccco1)C(=O)CNS(=O)(=O)c1ccccc1 (stereo not drawn)	Pf growth 96h inconclusive, Pf growth 48h inconclusive
CCc1ccccc1N1CC(C(=O)Nc2cc(S(=O)(=O)N3CCCC3)ccc2Cl)CC1=O (stereo not drawn)	Pf growth 96h inconclusive, HCV inhibitor 11.2µM, Pf growth 48h inconclusive (no result: NS1 inh)
CN(C(=O)CSc1nnc(Nc2ccccc2F)s1)C1CCS(=O)(=O)C1 (stereo not drawn)	none (no result: Pf growth 96h, Pf growth 48h, NS1 inh)
CCOc1ccc2nc(NC(=O)c3ccc(OCC4CCCO4)cc3)sc2c1 (stereo not drawn)	Pf growth 96h inconclusive, HCV inhibitor 3.98µM, Pf growth 48h 8.28µM
Cc1cccc(-n2c(C)cc(/C=N\NC(=O)c3ccco3)c2C)c1	HCV inhibitor inconclusive, Pf growth 48h 8.28µM
COc1ccc(NC(=O)CN2CCN(CC(=O)Nc3ccccc3Cl)CC2)cc1Cl	Pf growth 48h inconclusive
N#Cc1ccc(OCC(O)CS(=O)(=O)c2ccc(F)cc2)cc1 (stereo not drawn)	none
COC(=O)c1scc(C)c1N/N=C(\C)c1ccc(F)cc1	none (no result: Vaccinia Venus, Pf growth 96h, Vaccinia mCherry)
CCOCCCNC(=O)CCCOc1ccccc1	Pf growth 96h 4.7µM
Cc1ccc2nc(-c3ccccc3)cc(C(=O)N3CC(C)OC(C)C3)c2c1 (stereo not drawn)	Pf growth 96h inconclusive, Pf growth 48h 10µM (no result: NS1 inh)
CC1CCN(c2nc3c(c(=O)n(C)c(=O)n3C)n2Cc2ccccc2)CC1	Pf growth 96h inconclusive, HCV inhibitor inconclusive, Pf growth 48h 13µM, Vaccinia mCherry 20µM
COc1ccc(OC)c(CN2CCC(Cc3ccccc3)CC2)c1	Pf growth 96h inconclusive, Pf growth 48h inconclusive (no result: Vaccinia Venus, Vaccinia mCherry)
Cc1c(Cl)cccc1NC(=S)NCCc1ccc(Cl)cc1	Pf growth 96h inconclusive, HCV inhibitor 10µM, Pf growth 48h inconclusive
Cc1nn(-c2ccccc2)c2sc(C(=O)N3CCOCC3)cc12	HCV inhibitor inconclusive
O=C(NCC(c1ccco1)N1CCc2ccccc21)C(=O)Nc1ccccc1F (stereo not drawn)	HCV inhibitor inconclusive, Pf growth 48h inconclusive (no result: NS1 inh)
O=C(Nc1ccccc1Cl)C(=O)c1cn(CC(=O)N2CCOCC2)c2ccccc12	Pf growth 96h 11.7µM (no result: Vaccinia Venus, Vaccinia mCherry)
O=C(CSCCc1ccccn1)Nc1cccnc1	none (no result: Vaccinia mCherry)
CC(=O)Nc1ccc(NCC(=O)c2ccccc2)cc1	Pf growth 96h inconclusive
CCCCc1ccc(NC(=O)N2CCN(c3cc(C)nc4ccccc34)CC2)c(C)c1	Pf growth 96h inconclusive, HCV inhibitor 6.3µM, Pf growth 48h inconclusive (no result: Vaccinia Venus, Vaccinia mCherry)
Cc1ccc(CN2[C@H]3CCCC[C@@H]3OCCS2(=O)=O)cc1	none (no result: Pf growth 96h, HCV inhibitor, Pf growth 48h, NS1 inh)
CC(NC(=O)CCOc1ccccc1)c1ccccc1 (stereo not drawn)	none (no result: Pf growth 48h, Vaccinia mCherry)
